Assay results reported in PubChem BioAssay (EPA / NIEHS).
“And” between values parts separate entries of the source, which are not always exact repeats. Identical values can stand only once. The source holds several records for some structures; these can differ, active in one and inactive in another. The source made the active and inactive calls. The calls were made as follows: active = hit-call score of the fitted dose curve at least 0.9, where 1 is the maximum; inactive = score below 0.9.

What was measured:
Settings in all cases: mRNA level, 48 h; actives raise or lower the signal
[1] = read-out: catalase (CAT), CAT (gene 847); experiment: LTEA_HepaRG_CAT: Life Technologies and Expression Analysis (LTEA) Assay for catalase (CAT) using HepaRG (AID 2283452);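 as to AC50: TaqMan qRT-PCR signal normalized to ACTB GAPDH and POLR2A housekeeping genes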
In short: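 Expression of CAT was quantified by TaqMan qRT-PCR with ACTB/GAPDH/POLR2A normalization after 48 h chemical exposure of HepaRG. Eight-point half-log series, top 100 uM, in 0.5% DMSO; gain or loss fitted against vehicle.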

[2] = read-out: flavin-containing dimethylaniline monooxygenases 3 (FMO3), FMO3 (gene 2328); experiment: LTEA_HepaRG_FMO3: Life Technologies and Expression Analysis (LTEA) Assay for flavin-containing dimethylaniline monooxygenases 3 (FMO3) using HepaRG (AID 2283453)
In short: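 Eight-point concentration-response in serum-free HepaRG cultures (top 100 uM, 0.5% DMSO, 48 h). Read-out: FMO3 mRNA level normalized to three endogenous control genes, fitted bidirectionally versus vehicle.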

[3] = read-out: Cytochrome P450 (CYP1A1), CYP1A1 (gene 1543); experiment: LTEA_HepaRG_CYP1A1: Life Technologies and Expression Analysis (LTEA) Assay for Cytochrome P450 (CYP1A1) using HepaRG (AID 2283454)
In short: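 Differentiated human HepaRG cells, after 48 h plating, exposed in duplicate for 48 h in serum-free induction medium to 8 half-log concentrations up to 100 uM in 0.5% DMSO. CYP1A1 mRNA by qRT-PCR, normalized to ACTB/GAPDH/POLR2A; bidirectional fit versus DMSO.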

[4] = read-out: CFLAR gene, CFLAR (gene 8837); experiment: LTEA_HepaRG_CFLAR: Life Technologies and Expression Analysis (LTEA) Assay for CFLAR gene using HepaRG (AID 2283455)
In short: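 Transcript level by qRT-PCR (normalized to ACTB, GAPDH and POLR2A) after 48 h chemical exposure of HepaRG cells, top concentration 100 uM with half-log steps, 0.5% DMSO vehicle, duplicates; fitted bidirectionally against DMSO baseline.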

[5] = read-out: Forkhead box O1 (FOXO1), FOXO1 (gene 2308); experiment: LTEA_HepaRG_FOXO1: Life Technologies and Expression Analysis (LTEA) Assay for Forkhead box O1 (FOXO1) using HepaRG (AID 2283456)
In short: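 FOXO1 transcript quantified by qRT-PCR after 48 h chemical exposure (top 100 uM, half-log steps, 0.5% DMSO) of HepaRG cells, housekeeping-normalized (ACTB/GAPDH/POLR2A). Changes fitted in both directions relative to vehicle.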

[6] = read-out: growth arrest and DNA damage 45 (GADD45A), GADD45A (gene 1647); experiment: LTEA_HepaRG_GADD45A: Life Technologies and Expression Analysis (LTEA) Assay for growth arrest and DNA damage 45 (GADD45A) using HepaRG (AID 2283458)
In short: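 Eight-point concentration-response in HepaRG cells: 48 h chemical exposure, 0.5% DMSO vehicle, top dose 100 uM. Normalized qRT-PCR mRNA readout with bidirectional fitting relative to DMSO.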

[7] = read-out: Forkhead box O3 (FOXO3), FOXO3 (gene 2309); experiment: LTEA_HepaRG_FOXO3: Life Technologies and Expression Analysis (LTEA) Assay for Forkhead box O3 (FOXO3) using HepaRG (AID 2283459)
In short: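 FOXO3 transcript measured by qRT-PCR (normalized to ACTB, GAPDH, POLR2A) after 48 h exposure of HepaRG cells in serum-free induction medium. Duplicates, eight half-log concentrations up to 100 uM, 0.5% DMSO; gain or loss fitted against DMSO.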

[8] = read-out: ABC Transporter (ABCB1), ABCB1 (gene 5243); experiment: LTEA_HepaRG_ABCB1: Life Technologies and Expression Analysis (LTEA) Assay for ABC Transporter (ABCB1) using HepaRG (AID 2283460)
In short: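 ABCB1 transcript level measured by TaqMan qRT-PCR against three housekeeping genes after 48 h chemical exposure of differentiated HepaRG cells. Top concentration 100 uM, half-log steps, eight points, 0.5% DMSO vehicle; bidirectional fit relative to DMSO.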

[9] = read-out: growth arrest and DNA damage 45 (GADD45B), GADD45B (gene 4616); experiment: LTEA_HepaRG_GADD45B: Life Technologies and Expression Analysis (LTEA) Assay for growth arrest and DNA damage 45 (GADD45B) using HepaRG (AID 2283461)
In short: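 Differentiated human HepaRG cells in serum-free induction medium exposed 48 h in duplicate to eight concentrations, top 100 uM, half-log steps, 0.5% DMSO. GADD45B mRNA by TaqMan qRT-PCR, normalized to ACTB, GAPDH, POLR2A; bidirectional fit versus DMSO.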

[10] = read-out: ABC Transporter (ABCC3), ABCC3 (gene 8714); experiment: LTEA_HepaRG_ABCC3: Life Technologies and Expression Analysis (LTEA) Assay for ABC Transporter (ABCC3) using HepaRG (AID 2283462)
In short: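 Differentiated human HepaRG cells exposed 48 h in serum-free induction medium, 0.5% DMSO vehicle, 8-point half-log series to 100 uM in duplicate. ABCC3 mRNA by qRT-PCR, normalised to ACTB, GAPDH, POLR2A; bidirectional fit vs DMSO.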

[11] = read-out: ABC Transporter (ABCB11), ABCB11 (gene 8647); experiment: LTEA_HepaRG_ABCB11: Life Technologies and Expression Analysis (LTEA) Assay for ABC Transporter (ABCB11) using HepaRG (AID 2283463)
In short: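 ABCB11 transcript levels quantified by TaqMan qRT-PCR against three housekeeping genes after 48 h chemical exposure of HepaRG cultures. Concentrations up to 100 uM in half-log steps, 0.5% DMSO vehicle; both induction and suppression scored.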

[12] = read-out: ABC Transporter (ABCC2), ABCC2 (gene 1244); experiment: LTEA_HepaRG_ABCC2: Life Technologies and Expression Analysis (LTEA) Assay for ABC Transporter (ABCC2) using HepaRG (AID 2283464)
In short: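 Differentiated HepaRG cells in serum-free induction medium exposed 48 h to eight half-log concentrations up to 100 uM, 0.5% DMSO, in duplicate. ABCC2 mRNA measured by qRT-PCR (TaqMan, Fluidigm), normalized to ACTB, GAPDH and POLR2A. Fitted in both directions against DMSO.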

[13] = read-out: Broad substrate specificity ATP-binding cassette transporter ABCG2 (Homo sapiens) (UniProt Q9UNQ0); experiment: LTEA_HepaRG_ABCG2: Life Technologies and Expression Analysis (LTEA) Assay for ABC Transporter (ABCG2) using HepaRG (AID 2283465)
In short: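 ABCG2 transcript was quantified by TaqMan qRT-PCR against three housekeeping genes in HepaRG cells. Cells were treated in duplicate for 48 h across an 8-point half-log series up to 100 uM, with 0.5% DMSO vehicle. Gain or loss versus DMSO was fit.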

[14] = read-out: ATP-citrate lyase (ACLY), ACLY (gene 47); experiment: LTEA_HepaRG_ACLY: Life Technologies and Expression Analysis (LTEA) Assay for ATP-citrate lyase (ACLY) using HepaRG (AID 2283466)
In short: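 ACLY mRNA quantified by qRT-PCR on Fluidigm arrays against three housekeeping genes, after 48 h chemical treatment of HepaRG cells (top concentration 100 uM, half-log steps, 0.5% DMSO vehicle). Up- or down-regulation fitted relative to DMSO.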

[15] = read-out: Peroxisomal acyl-coenzyme A oxidase 1 (ACOX1) gene, ACOX1 (gene 51); experiment: LTEA_HepaRG_ACOX1: Life Technologies and Expression Analysis (LTEA) Assay for Peroxisomal acyl-coenzyme A oxidase 1 (ACOX1) gene using HepaRG (AID 2283467)
In short: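 ACOX1 transcript levels were quantified by TaqMan qRT-PCR against three housekeeping genes after 48 h chemical exposure of differentiated human HepaRG cells. Exposure used eight half-log steps topping at 100 uM, 0.5% DMSO vehicle, in duplicate. Bidirectional curve fits were made relative to DMSO.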

[16] = read-out: Alkaline Phosphatase, Placental (ALPP) gene, ALPP (gene 250); experiment: LTEA_HepaRG_ALPP: Life Technologies and Expression Analysis (LTEA) Assay for Alkaline Phosphatase, Placental (ALPP) gene using HepaRG (AID 2283468)
In short: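 HepaRG cells plated 48 h, then exposed in duplicate for 48 h in serum-free induction medium to 8-point half-log series from 100 uM in 0.5% DMSO. ALPP mRNA by TaqMan qRT-PCR, normalized to ACTB/GAPDH/POLR2A; bidirectional fit versus DMSO.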

[17] = read-out: Bcl-2 (BAD) gene, BAD (gene 572); experiment: LTEA_HepaRG_BAD: Life Technologies and Expression Analysis (LTEA) Assay for Bcl-2 (BAD) gene using HepaRG (AID 2283469)
In short: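 Read-out: qRT-PCR of BAD mRNA, normalized to three housekeeping genes. Human HepaRG cultures got 48 h chemical exposure in 0.5% DMSO, duplicate eight-point half-log series topping at 100 uM. Gain or loss of signal fitted versus DMSO vehicle.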

[18] = read-out: Bcl-2 (BAX) gene, BAX (gene 581); experiment: LTEA_HepaRG_BAX: Life Technologies and Expression Analysis (LTEA) Assay for Bcl-2 (BAX) gene using HepaRG (AID 2283470)
In short: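 Human HepaRG cells treated in duplicate for 48 h across eight concentrations (max 100 uM, 0.5% DMSO); BAX expression measured by qRT-PCR.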

[19] = read-out: adenosine kinase (ADK) gene, ADK (gene 132); experiment: LTEA_HepaRG_ADK: Life Technologies and Expression Analysis (LTEA) Assay for adenosine kinase (ADK) gene using HepaRG (AID 2283471)
In short: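 ADK expression quantified by qRT-PCR, normalised to three housekeeping genes, after 48 h exposure of HepaRG cells to eight concentrations (top 100 uM, half-log steps, duplicate, 0.5% DMSO). Up- or down-regulation fitted relative to vehicle.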

Sequence of Broad substrate specificity ATP-binding cassette transporter ABCG2 (Homo sapiens) (Q9UNQ0 whole entry, looked up): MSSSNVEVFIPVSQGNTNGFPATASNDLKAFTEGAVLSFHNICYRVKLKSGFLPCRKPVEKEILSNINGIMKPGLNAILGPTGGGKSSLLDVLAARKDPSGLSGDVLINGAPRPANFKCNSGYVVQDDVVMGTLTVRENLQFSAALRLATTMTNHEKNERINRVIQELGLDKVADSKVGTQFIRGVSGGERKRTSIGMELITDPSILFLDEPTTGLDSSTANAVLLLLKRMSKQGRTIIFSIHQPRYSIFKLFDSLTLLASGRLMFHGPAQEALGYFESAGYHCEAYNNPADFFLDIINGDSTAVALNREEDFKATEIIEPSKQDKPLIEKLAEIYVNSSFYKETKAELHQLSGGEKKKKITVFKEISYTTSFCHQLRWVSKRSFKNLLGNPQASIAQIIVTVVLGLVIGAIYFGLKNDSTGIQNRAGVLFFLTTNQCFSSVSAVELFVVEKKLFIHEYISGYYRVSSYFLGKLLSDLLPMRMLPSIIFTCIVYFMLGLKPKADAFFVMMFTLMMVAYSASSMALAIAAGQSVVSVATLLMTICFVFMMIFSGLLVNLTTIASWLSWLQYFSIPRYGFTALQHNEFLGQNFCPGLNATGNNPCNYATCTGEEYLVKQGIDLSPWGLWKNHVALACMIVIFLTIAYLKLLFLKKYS

Structure (SMILES): C=C(C)C(N)=O
- outcome [1]: inactive
- outcome [2]: inactive
- AC50 [3]: 50 µM (active)
- outcome [4]: inactive
- outcome [5]: inactive
- outcome [6]: inactive
- outcome [7]: inactive
- outcome [8]: inactive
- outcome [9]: inactive
- outcome [10]: inactive
- outcome [11]: inactive
- outcome [12]: inactive
- outcome [13]: inactive
- outcome [14]: inactive
- outcome [15]: inactive
- outcome [16]: inactive
- outcome [17]: inactive
- outcome [18]: inactive
- outcome [19]: inactive

Structure (SMILES): CCCCOCCOCCO
- outcome [1]: inactive
- outcome [2]: inactive
- AC50 [3]: 50 µM (active)
- outcome [4]: inactive
- outcome [5]: inactive
- outcome [6]: inactive
- outcome [7]: inactive
- outcome [8]: inactive
- outcome [9]: inactive
- outcome [10]: inactive
- outcome [11]: inactive
- outcome [12]: inactive
- outcome [13]: inactive
- outcome [14]: inactive
- outcome [15]: inactive
- outcome [16]: inactive
- outcome [17]: inactive
- outcome [18]: inactive
- outcome [19]: inactive

Structure (SMILES): CC/C(=C(\c1ccccc1)c1ccc(OCCN(C)C)cc1)c1ccccc1
- AC50 [1]: 51.7 µM (active)
- outcome [1]: inactive
- AC50 [2]: 27.9 µM (active) and 33.7 µM (active)
- AC50 [3]: 26.8 µM (active) and 68.3 µM (active)
- AC50 [4]: 64.9 µM (active) and 93.4 µM (active)
- AC50 [5]: 69.8 µM (active)
- outcome [5]: inactive
- outcome [6]: inactive
- AC50 [7]: 66.8 µM (active)
- outcome [7]: inactive
- AC50 [8]: 76.5 µM (active) and 77.8 µM (active)
- AC50 [9]: 79.1 µM (active) and 16.7 µM (active)
- AC50 [10]: 11.2 µM (active) and 23 µM (active)
- AC50 [11]: 26.4 µM (active) and 25.1 µM (active)
- AC50 [12]: 82.5 µM (active) and 93.4 µM (active)
- outcome [13]: inactive
- outcome [14]: inactive
- AC50 [15]: 45.8 µM (active)
- outcome [15]: inactive
- AC50 [16]: 21.5 µM (active) and 23.7 µM (active)
- outcome [17]: inactive
- outcome [18]: inactive
- AC50 [19]: 71.2 µM (active)
- outcome [19]: inactive
